These results are taken from PubChem BioAssay AID1851 (National Center for Advancing Translational Sciences (NCATS), 2009).

Screen size: about 16,000 compounds; about 2,600 (16%) were called active. Inconclusive results (about 20%) are left out. The call rests on the fitted dose curve; in most records, active means well fitted curve in the direction sought with a large enough effect; inconclusive means small, poorly fitted or top-dose-only effect, or effect the other way; inactive means no such curve, though single readings can be large or run the other way. Not all results are given here.
On the % scale 0 is the no-effect control and ±100 the full control effect.

The target of this assay is Cytochrome P450 2D6 (Homo sapiens) (UniProt P10635). Briefly: Cytochrome panel assay with activity outcomes. Conditions: recombinant CYP, pro-luciferin dealkylation, luminescence, p450-cyp2d6; series mostly up to 57.1 µM; activity, negative = inhibition: at the top concentration.
Sequence of Cytochrome P450 2D6 (Homo sapiens) (P10635 whole entry, looked up): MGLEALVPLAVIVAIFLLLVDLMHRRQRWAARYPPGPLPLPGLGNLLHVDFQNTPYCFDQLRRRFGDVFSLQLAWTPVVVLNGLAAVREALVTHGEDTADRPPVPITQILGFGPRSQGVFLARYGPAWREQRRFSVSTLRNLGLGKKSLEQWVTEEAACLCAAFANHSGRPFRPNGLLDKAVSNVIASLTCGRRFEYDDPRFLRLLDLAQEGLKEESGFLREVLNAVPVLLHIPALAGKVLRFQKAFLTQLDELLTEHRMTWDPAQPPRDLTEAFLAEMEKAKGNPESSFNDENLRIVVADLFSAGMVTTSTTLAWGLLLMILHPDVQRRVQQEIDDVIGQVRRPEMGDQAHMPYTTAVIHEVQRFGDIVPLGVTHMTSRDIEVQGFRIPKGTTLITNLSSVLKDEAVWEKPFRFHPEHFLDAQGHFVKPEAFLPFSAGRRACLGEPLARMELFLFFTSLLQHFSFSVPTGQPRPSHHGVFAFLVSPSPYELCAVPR
As for `COC(=O)c1ccccc1-c1ccc(/C=C2\C(=O)N(c3ccccc3)N=C2c2ccccc2)o1`, the “activity, negative = inhibition” value was -3.39% (inactive).
As to `O=c1c(-c2ccccc2)nc2cnc(N3CCOCC3)nc2n1-c1ccccc1`, the “activity, negative = inhibition” value was -6.6% (inactive).
As to `CN1CC[C@H](CN2c3ccccc3Sc3ccccc32)C1`, the AC50 was 0.126 µM (active).
`CN(C)Cc1ccccc1-c1ccc2ncnc(NC3CCNCC3)c2c1`: the AC50 is 10 µM (active).
Take `Cc1cc(C)c(NC(=O)NC(=O)c2ccc(F)cc2)c(C)n1`: the “activity, negative = inhibition” value is 5.27% (inactive).
As to `O=C(O)[C@@H]1[C@@H](C(=O)Nc2ccccc2)[C@@H]2C=C[C@@H]1O2`, the activity, negative = inhibition was 2.5% [at 11.4 µM] (inactive).
Still for that read-out and setting: the figure for `C[C@H](NC[C@H](O)CP(=O)(O)CC1CCCCC1)c1ccc(Cl)c(Cl)c1` is 0.922% (inactive); for `N#CCSc1nc2cc(C(=O)N3CCCC3)ccc2c(=O)n1Cc1ccccc1` it is -16.5% (inactive).
`Cn1c(=O)c(-c2cccs2)nc2cnc(N3CCNCC3)nc21`: the “activity, negative = inhibition” value is -7.69% (inactive).
The same measure, in the same setting: then `O=C(O)c1ccccc1OP(=O)(O)O`, with 5.46% [at 25.6 µM] (inactive).
Still for that read-out and setting: then `C[C@@H]1OC2C3=C(C(=O)[C@H]4O[C@@H]4[C@H]3O)[C@@H]1[C@H]1[C@H](C)OC=C3[C@H](O)[C@H]4O[C@H]4/C(=N\OCc4ccccc4)[C@@]321`, with 3.22% [at 11.4 µM] (inactive).
On the same count and under the same terms, the figure for `COc1ccc(-c2nc3cnc(N4CCNCC4)nc3n(C3CC3)c2=O)cc1` is 1.04% (inactive).
On to `N#Cc1ccc(-c2ccc(F)cc2)nc1Oc1ccc(Cl)c(Cl)c1`, for which the “activity, negative = inhibition” value was 1.51% (inactive).
Regarding `CCCn1nc(Oc2nc(NCC)nc(NCC)n2)ccc1=O`, the “activity, negative = inhibition” value is -6.81% (inactive).
Turning to `COc1ccc(CNc2ncncc2-c2cccnc2)c(OC)c1`, the AC50 was 15.8 µM (active).
As to `COc1cccc(Cn2c(=O)c(CCc3ccccc3)nc3cnc(N(C)C)nc32)c1`, the “activity, negative = inhibition” value was -1.17% (inactive).
With `N=c1n(CCN2CCOCC2)c2ccccc2n1CC(=O)c1ccc(Cl)c(Cl)c1`, the AC50 was 2 µM (active).
For `CCNc1ncc2nc(-c3cn(C)c4ccccc34)c(=O)n(Cc3cccc(OC)c3)c2n1`, the “activity, negative = inhibition” value is -1.84% (inactive).
`Fc1ccc(-c2ccnc3nc(N4CCOCC4)nn23)cc1`: the “activity, negative = inhibition” value is -4.82% (inactive).
Same read-out and setting: then `O=c1c(-c2ccc(Cl)cc2)nc2cnc(N3CCOCC3)nc2n1CCc1ccccc1`, with 3.89% (inactive).
Same read-out and setting: the figure for `Cn1c(=NC(=O)CCl)sc2ccccc21` is -4.21% (inactive); for `COCCSc1nnc(NC(=O)C(C)(C)C)s1` it is 17.8% (inactive).
Still for that read-out and setting: then `CN1/C(=C/C=C(/C#N)C(N)=O)C(C)(C)c2ccccc21`, with -25.7% (inactive).
Regarding `O=C(CCN1C(=O)c2ccccc2C1=O)Oc1ccc2ccccc2c1`, the “activity, negative = inhibition” value is -12.4% (inactive).
For the compound `O=C(O)c1cccc(N2CCCC2=O)c1`, the concentration at half-maximal activity (AC50) was 0.251 µM (active).
With `CC(=O)SC[C@@H](Cc1ccccc1)C(=O)NCC(=O)OCc1ccccc1`, the AC50 is 0.316 µM (active).
For `O=c1c(-c2nc3ccccc3s2)cccn1Cc1ccccc1`, the “activity, negative = inhibition” value was 3.83% (inactive).
The same measure, in the same setting: the figure for `O=C(Cc1ccccc1)N/N=C/C=C/c1cccc([N+](=O)[O-])c1` is -14.8% (inactive); for `N#C/C(=C\c1ccc(O)c(O)c1)C(=O)NCc1ccccc1` it is -5.88% (inactive); for `CCC/C=C(\CCC)C(NC(=O)c1cccs1)c1ccc(C(=O)OC)cc1` (stereo unspecified) it is -6% (inactive).
Same read-out and setting: then `CC(=O)N[C@@H](CC(=O)O)C(=O)O`, with -0.495% [at 25.6 µM] (inactive).
Still for that read-out and setting: the figure for `Cc1ccccc1CN1C2=NCCN2C(=O)C2=C1CCN(Cc1ccccc1)C2` is -16.1% [at 11.4 µM] (inactive).
In the case of `CN(C(=O)c1c(O)c2ccccc2n(C)c1=O)c1ccccc1`, the “activity, negative = inhibition” value was -7.86% (inactive).
Same read-out and setting: then `CCN(CC)c1ccc(NC(=O)c2cnn(CC)c2)cc1`, with -6.55% (inactive); and `COC(=O)C/C=C\[C@@H](C)[C@@H](/C=N\OC[C@@H](O)[C@H]1O[C@H]2OC(C)(C)O[C@H]2[C@@H]1O)NS(=O)(=O)c1ccc(C)cc1`, with -10.1% [at 11.4 µM] (inactive).
For the compound `Cc1ccc(CCNC(=O)C2CC(c3ccccc3[N+](=O)[O-])=NO2)cc1` (stereo unspecified), the AC50 is 2.51 µM (active).
As for `CC1(C)Oc2ccc(C#N)cc2[C@H](N2CCCC2=O)[C@H]1O`, the “activity, negative = inhibition” value was 3.54% (inactive).
Still for that read-out and setting: then `O=C1COc2ccccc2CN1`, with -0.0301% (inactive).
On to `O=C(CC1C(=O)N(c2ccc(Cl)cc2)C(=S)N1CCc1ccncc1)Nc1ccc(F)cc1` (stereo unspecified), for which the half-maximal activity concentration (AC50) was 2.24 µM (active).
On to `NC(=O)NCc1ccc(Cl)cc1`, for which the “activity, negative = inhibition” value is -19.7% (inactive).
On the same count and under the same terms, then `c1c[nH]c(CN2CCN(Cc3ncc[nH]3)CC2)n1`, with -3.74% [at 11.4 µM] (inactive).
With `C[C@@H]1Oc2ccc(C(=O)C[C@@H](C(=O)O)c3ccc4c(c3)OCO4)cc2O1`, the activity, negative = inhibition is -15.2% [at 11.4 µM] (inactive).
As for `CCNc1nc(NCC)nc(N(C)N)n1`, the “activity, negative = inhibition” value is -24.1% (inactive).
On to `CCCn1nc2cc(C(=O)NCCc3ccc(C)cc3)ccc2c1OCC`, for which the AC50 is 3.55 µM (active).
For `COc1ncc2nc(-c3cc(F)cc(F)c3)c(=O)n(C[C@H]3CCCO3)c2n1`, the “activity, negative = inhibition” value is -6.6% (inactive).
As for `Cc1c(Cl)cccc1NC(=O)c1ccc(-n2ccnc2)nc1`, the concentration at half-maximal activity (AC50) was 0.0316 µM (active).
Turning to `CN(CCO)Cc1ncccc1O`, the activity, negative = inhibition is -1.69% [at 11.4 µM] (inactive).
Still for that read-out and setting: then `COc1ccc(S(=O)(=O)Nc2cccc(Cl)c2)cc1OC`, with -24.4% (inactive); and `CCOc1ccc(N2C(=O)CN=C2Nc2ccccc2Cl)cc1`, with -13.5% (inactive).
The same measure, in the same setting: the figure for `COC(=O)[C@@]1(Cc2ccc(F)cc2)[C@@H]2C(=CC(=O)[C@H]2CC(=O)C(=O)N(C)C)CN1C(=O)c1ccccc1` is 0.486% (inactive).
Still for that read-out and setting: then `COC(=O)CCCC(=O)O`, with 8.35% [at 11.4 µM] (inactive); and `CC(C)NC(=O)N1CC2(CCN(S(=O)(=O)c3ccccc3)CC2)C1`, with 0.223% (inactive).
In the case of `CN(Cc1ccco1)c1ncnc2ccc(-c3cccnc3)cc12`, the half-maximal activity concentration (AC50) was 2 µM (active).
On the same count and under the same terms, the figure for `COc1ccccc1/C=C/C=N/N1CCN(Cc2cccc3ccccc23)CC1` is 7.94 µM (active).
Regarding `CCn1c(=O)c2c(nc3n2CCS3)n(C)c1=O`, the “activity, negative = inhibition” value was 4.82% (inactive).
The same measure, in the same setting: then `Cc1ccc(C)c(NC(=O)Cn2nnc(C(=O)NCc3cccs3)c2N)c1`, with -4.92% (inactive).
Take `COc1ccc(-c2cc(CNC(C)=O)on2)cc1`: the “activity, negative = inhibition” value was 21.2% (inactive).
With `Cc1cc(CNC(=O)[C@H]2C[C@@H]2[C@H](NP(=O)(c2ccccc2)c2ccccc2)c2ccccc2)nn1C`, the “activity, negative = inhibition” value was 0.567% (inactive).
For the compound `CC(=O)Nc1nc2ccccc2n1Cc1ccccc1`, the “activity, negative = inhibition” value was -11.8% (inactive).
Same read-out and setting: then `Cc1ccc(S(=O)(=O)c2cc(N3CCOCC3)nc(-c3ccccc3)n2)cc1`, with -14% (inactive); and `Cc1c(NC(=O)/C=C/C(=O)O)cccc1[N+](=O)[O-]`, with 0.595% (inactive); and `Cc1nc2ncnn2c(C)c1CCC(=O)Nc1ccc(S(=O)(=O)N2CCCCCC2)cc1`, with -10.7% (inactive).
Still for that read-out and setting: the figure for `CO[C@H]1COC(=O)[C@H](C)COC(=O)[C@@H](Cc2ccccc2)NC(=O)C/C=C\[C@H]1C` is 3.3% [at 11.4 µM] (inactive); for `CC[C@@H](c1ccccc1)n1c(=O)n2n(c1=O)[C@H]1[C@H](O)[C@H]3O[C@@H]3/C(=N/OC/C=C(\C)CCC=C(C)C)[C@@H]1CC2` it is 3.1% [at 11.4 µM] (inactive).
In the case of `CCOc1ccc(N/N=C(/C#N)C(N)=O)cc1`, the “activity, negative = inhibition” value is -4.83% (inactive).
Still for that read-out and setting: then `COCCn1c(=O)c(-c2ccc(F)c(F)c2)nc2cncnc21`, with -7.07% (inactive).

As a reminder, the AC50 is the concentration at which the activity in the assay is half-maximal.
